Laboratory results: the supplement of paper PMC7411054
Counter-ions that a name gives are not always drawn.

Legend:
Assay in all cases: lowest phenotypically active concentration; higher = less potent
Details in all cases: treatment time: 24 h
HepG2-ACTB-RAB5A = tested on: HepG2-ACTB-RAB5A
Outline: (§1)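 Fifteen gene-edited A549, HepG2 and WPMY1 reporter lines (BFP segmentation plus GFP and RFP/FusionRed markers) were treated at 0.3, 1, 3 or 9 µM for 24 h, four wells each, then imaged live. Live-cell features per well were normalised to DMSO control wells. Deviation required ≥3 of 4 wells beyond the 95th percentile of DMSO Euclidean distances, and reproducibility required median replicate Pearson correlation above the 95th percentile of non-replicates. Phenotypic activity needed both criteria.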

HepG2-CANX-COX4 = tested on: HepG2-CANX-COX4
Outline: as §1

HepG2-GM130-SQSTM1 = tested on: HepG2-GM130-SQSTM1
Outline: as §1

HepG2-TP53BP1-CLTA = tested on: HepG2-TP53BP1-CLTA
Outline: as §1

HepG2-TUBA1B-RELA = tested on: HepG2-TUBA1B-RELA
Outline: as §1

WPMY1-ACTB-RAB5A = tested on: WPMY1-ACTB-RAB5A
Outline: as §1

WPMY1-CANX-COX4 = tested on: WPMY1-CANX-COX4
Outline: as §1

WPMY1-GM130-SQSTM1 = tested on: WPMY1-GM130-SQSTM1
Outline: as §1

WPMY1-TP53BP1-CLTA = tested on: WPMY1-TP53BP1-CLTA
Outline: as §1

WPMY1-TUBA1B-RELA = tested on: WPMY1-TUBA1B-RELA
Outline: as §1

| Compound | lowest phenotypically active concentration (HepG2-ACTB-RAB5A) [µM] | lowest phenotypically active concentration (HepG2-CANX-COX4) [µM] | lowest phenotypically active concentration (HepG2-GM130-SQSTM1) [µM] | lowest phenotypically active concentration (HepG2-TP53BP1-CLTA) [µM] | lowest phenotypically active concentration (HepG2-TUBA1B-RELA) [µM] | lowest phenotypically active concentration (WPMY1-ACTB-RAB5A) [µM] | lowest phenotypically active concentration (WPMY1-CANX-COX4) [µM] | lowest phenotypically active concentration (WPMY1-GM130-SQSTM1) [µM] | lowest phenotypically active concentration (WPMY1-TP53BP1-CLTA) [µM] | lowest phenotypically active concentration (WPMY1-TUBA1B-RELA) [µM] |
| --- | --- | --- | --- | --- | --- | --- | --- | --- | --- | --- |
| Cc1nc(Nc2ncc(C(=O)Nc3c(C)cccc3Cl)s2)cc(N2CCN(CCO)CC2)n1 [dasatinib] | ≤ 0.3 | ≤ 0.3 | ≤ 0.3 | ≤ 0.3 | ≤ 0.3 | ≤ 0.3 | ≤ 0.3 | ≤ 0.3 | ≤ 0.3 | ≤ 0.3 |
| c1ccc2c(c1)Cc1c(Nc3ccc4c(c3)OCCO4)n[nH]c1-2 | 3 | 3 | 9 | 3 | 3 | 3 | 3 | 3 | 3 | 3 |
| CC(C)(N)c1cc(C(=O)N[C@@H]2CCc3ccc(OC4=C5CCC(=O)N=C5NC=C4)cc3C2)cc(C(F)(F)F)c1 [ML 786 dihydrochloride] | ≤ 0.3 | ≤ 0.3 | ≤ 0.3 | ≤ 0.3 | ≤ 0.3 | 1 | 1 | 1 | 1 | 9 |
| CN(C)c1ccc(C(=O)NCCCCCCC(=O)NO)cc1 | ≤ 0.3 | ≤ 0.3 | 1 | 1 | ≤ 0.3 | 1 | ≤ 0.3 | ≤ 0.3 | ≤ 0.3 | ≤ 0.3 |
| C=CC(=O)Nc1cccc(CN2C(=O)N(c3c(Cl)c(OC)cc(OC)c3Cl)Cc3cnc(NCCCCN(CC)CC)nc32)c1 [FIIN 1 hydrochloride] | ≤ 0.3 | 3 | ≤ 0.3 | ≤ 0.3 | ≤ 0.3 | ≤ 0.3 | 1 | ≤ 0.3 | ≤ 0.3 | 1 |
| Cc1ccc(NC(=O)CCCCCC(=O)Nc2ccccc2N)cc1 | 1 | 9 | 3 | 3 | 9 | 9 | 3 | 9 | 3 | 9 |
| C[C@H]1COCCN1c1cc(C2(S(=O)(=O)C3CC3)CC2)nc(-c2ccc(NC(=S)NCCO)cc2)n1 | ≤ 0.3 | ≤ 0.3 | ≤ 0.3 | ≤ 0.3 | 1 | ≤ 0.3 | ≤ 0.3 | ≤ 0.3 | ≤ 0.3 | ≤ 0.3 |
| CCOC(=O)Nc1cc(-c2ccc(C)c(NS(C)(=O)=O)c2)nn2c(C)nnc12 [Bromosporine] | ≤ 0.3 | ≤ 0.3 | 1 | 1 | 1 | 1 | 1 | 1 | 1 | 1 |
| COc1c(C)cnc(Cn2cnc3c(Cl)nc(N)nc32)c1C | ≤ 0.3 | ≤ 0.3 | ≤ 0.3 | ≤ 0.3 | ≤ 0.3 | ≤ 0.3 | ≤ 0.3 | ≤ 0.3 | ≤ 0.3 | ≤ 0.3 |
| O=C(NCc1cccc(O)c1)Nc1nc(-c2ccncc2)cs1 [RKI 1447 dihydrochloride] | ≤ 0.3 | ≤ 0.3 | ≤ 0.3 | ≤ 0.3 | ≤ 0.3 | ≤ 0.3 | ≤ 0.3 | ≤ 0.3 | ≤ 0.3 | ≤ 0.3 |
| COc1cc(OC2CCN(C)CC2)ccc1Nc1ncc2c(n1)n(C1CCCC1)c(=O)n2C | 3 | 9 | 3 | 9 | 9 | 9 | 9 | 9 | 9 | 9 |
| CCC1=C[C@@H]2CN(C1)Cc1c([nH]c3ccccc13)[C@@](C(=O)OC)(c1cc3c(cc1OC)N(C)[C@H]1[C@@](O)(C(=O)OC)[C@H](OC(C)=O)[C@]4(CC)C=CCN5CC[C@]31[C@@H]54)C2 [vinorelbine] | ≤ 0.3 | ≤ 0.3 | ≤ 0.3 | ≤ 0.3 | ≤ 0.3 | ≤ 0.3 | ≤ 0.3 | ≤ 0.3 | ≤ 0.3 | ≤ 0.3 |
| Nc1nc(S)c2[nH]cnc2n1 [thioguanine] | 9 | 1 | 1 | 1 | 1 | 1 | 1 | 1 | 9 | 9 |
| CC(C)c1cc(-c2n[nH]c(=O)n2-c2ccc3c(ccn3C)c2)c(O)cc1O [ganetespib] | ≤ 0.3 | ≤ 0.3 | ≤ 0.3 | ≤ 0.3 | ≤ 0.3 | ≤ 0.3 | ≤ 0.3 | ≤ 0.3 | ≤ 0.3 | ≤ 0.3 |
| CCc1cc(-c2n[nH]c(C)c2-c2ccc3c(c2)OCCO3)c(O)cc1O | 3 | 3 | 3 | 3 | 9 | 3 | 3 | 3 | 3 | 3 |
| Cc1cc(Nc2cc(C)c(C#N)c(NC(C)CCCC(C)(C)O)n2)n[nH]1 (stereo not given) [TC-A 2317 hydrochloride] | 1 | 1 | ≤ 0.3 | ≤ 0.3 | ≤ 0.3 | 1 | 1 | 1 | ≤ 0.3 | 1 |
| COc1cc(N2CCC(N3CCN(C)CC3)CC2)ccc1Nc1ncnc(Nc2ccccc2S(=O)(=O)C(C)C)n1 | 9 | 3 | 9 | 9 | 9 | 9 | 3 | 9 | 9 | 9 |
| Nc1ccn([C@@H]2O[C@H](CO)[C@@H](O)[C@@H]2O)c(=O)n1 [cytarabine] | ≤ 0.3 | ≤ 0.3 | ≤ 0.3 | ≤ 0.3 | ≤ 0.3 | ≤ 0.3 | 1 | 1 | ≤ 0.3 | ≤ 0.3 |
| Clc1ccc(C2(c3ccc(-c4cn[nH]c4)cc3)CCNCC2)cc1 | ≤ 0.3 | ≤ 0.3 | ≤ 0.3 | ≤ 0.3 | ≤ 0.3 | ≤ 0.3 | ≤ 0.3 | ≤ 0.3 | 1 | ≤ 0.3 |
| Oc1ccc(-c2nc(-c3ccc(F)cc3)c(-c3ccncc3)[nH]2)cc1 | 3 | 1 | ≤ 0.3 | 1 | 3 | 9 | 9 | 3 | 9 | 3 |
| COC(=O)Nc1nc2ccc(C(=O)c3cccs3)cc2[nH]1 [Nocodazole] | ≤ 0.3 | ≤ 0.3 | ≤ 0.3 | ≤ 0.3 | ≤ 0.3 | ≤ 0.3 | ≤ 0.3 | ≤ 0.3 | ≤ 0.3 | ≤ 0.3 |
| COc1c(Nc2cc(C)[nH]n2)nc(Sc2ccc(S(=O)(=O)Cc3cccc([N+](=O)[O-])c3F)cc2F)nc1N1CCOCC1 [Centrinone] | 9 | 3 | 1 | 3 | 3 | 1 | 3 | 3 | 3 | 3 |
| CO[C@@H]1[C@H](N(C)C(=O)c2ccccc2)C[C@H]2O[C@]1(C)n1c3ccccc3c3c4c(c5c6ccccc6n2c5c31)C(=O)NC4 | ≤ 0.3 | ≤ 0.3 | ≤ 0.3 | ≤ 0.3 | ≤ 0.3 | ≤ 0.3 | ≤ 0.3 | 1 | ≤ 0.3 | ≤ 0.3 |
| COCC(=O)O[C@]1(CCN(C)CCCc2nc3ccccc3[nH]2)CCc2cc(F)ccc2[C@@H]1C(C)C [mibefradil] | 9 | 9 | 9 | 9 | 3 | 9 | 9 | 9 | 9 | 9 |
| COc1cc([C@@H]2c3cc4c(cc3[C@@H](O[C@@H]3O[C@@H]5CO[C@@H](c6cccs6)O[C@H]5[C@H](O)[C@H]3O)[C@H]3COC(=O)[C@H]23)OCO4)cc(OC)c1O [teniposide] | ≤ 0.3 | ≤ 0.3 | ≤ 0.3 | ≤ 0.3 | ≤ 0.3 | ≤ 0.3 | ≤ 0.3 | ≤ 0.3 | ≤ 0.3 | ≤ 0.3 |
| COc1ccc(-c2ccc3ncc4c(c3c2)n(-c2ccc(N3CCNCC3)c(C(F)(F)F)c2)c(=O)n4C)cn1 | ≤ 0.3 | ≤ 0.3 | ≤ 0.3 | ≤ 0.3 | ≤ 0.3 | ≤ 0.3 | ≤ 0.3 | ≤ 0.3 | ≤ 0.3 | ≤ 0.3 |
| CC(=O)O[C@@]12CO[C@@H]1C[C@H](O)[C@@]1(C)C(=O)[C@H](O)C3=C(C)[C@@H](OC(=O)[C@H](O)[C@@H](NC(=O)OC(C)(C)C)c4ccccc4)C[C@](O)([C@@H](OC(=O)c4ccccc4)[C@H]21)C3(C)C [Docetaxel] | ≤ 0.3 | ≤ 0.3 | ≤ 0.3 | ≤ 0.3 | ≤ 0.3 | ≤ 0.3 | ≤ 0.3 | ≤ 0.3 | ≤ 0.3 | ≤ 0.3 |
| Cc1ccc(C(=O)N(CCCN)[C@@H](c2oc3cc(Cl)ccc3c(=O)c2Cc2ccccc2)C(C)C)cc1 | ≤ 0.3 | ≤ 0.3 | ≤ 0.3 | ≤ 0.3 | ≤ 0.3 | ≤ 0.3 | 3 | ≤ 0.3 | ≤ 0.3 | ≤ 0.3 |
| CS(=O)(=O)c1cccc(CNc2nc(Nc3ccc4c(c3)CCC(=O)N4)ncc2C(F)(F)F)c1 | 1 | 1 | 3 | 1 | 1 | 1 | 3 | 3 | 1 | 3 |
